Measurements: the supplement of paper PMC10849652
About 7,900 targets were measured; listed, in parts, are those with a hit and a random draw of the rest. About 0.6% of all pairs of compound and target were hits.

Key:
Assay in all cases: log2 fold change, soluble protein after heating vs DMSO (PISA); higher = thermal stabilisation; K562 cells, 10 uM, 30 min; active = over 0.2 and 3.5 SD of the protein, either way, in both replicates (recomputed)
[1] = compound: NC(=O)Nc1cc(-c2cccc(F)c2)sc1C(=O)N[C@H]1CCCNC1
In short: (§1)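 K562 cells at 2×10^6 cells/mL were exposed to 10 μM compound for 30 min, then aliquots were heated for 3 min across 48°C-58°C, pooled, and extracted in PBS containing 0.5% NP-40 at 4°C. The supernatant after 21,000xg for 90 min was taken as soluble protein and measured by TMTpro 16plex LC-MS/MS with channel sums equalised. Thermal stability is reported relative to control samples, with values from duplicates. Fold changes are given on a log2 scale.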

[2] = compound: NC(=O)c1cnc(N[C@@H]2CCCC[C@@H]2N)nc1Nc1cccc(-n2nccn2)c1
In short: as §1

[3] = compound: NC1(c2ccc(-c3nc4ccn5c(=O)[nH]nc5c4cc3-c3ccccc3)cc2)CCC1
In short: as §1

[4] = compound: NCC(=O)Nc1ccc(-n2nc(C(F)(F)F)cc2-c2ccc3c(ccc4ccccc43)c2)cc1
In short: as §1

entinostat = compound: Nc1ccccc1NC(=O)c1ccc(CNC(=O)OCc2cccnc2)cc1 [entinostat]
In short: as §1

vorinostat = compound: O=C(CCCCCCC(=O)Nc1ccccc1)NO [vorinostat]
In short: as §1

citarinostat = compound: O=C(CCCCCCNC(=O)c1cnc(N(c2ccccc2)c2ccccc2Cl)nc1)NO [citarinostat]
In short: as §1

silmitasertib = compound: O=C(O)c1ccc2c(c1)nc(Nc1cccc(Cl)c1)c1ccncc12 [silmitasertib]
In short: as §1

[5] = compound: O=C1NC(=O)C(c2cnc3ccccn23)=C1c1cn2c3c(cc(F)cc13)CN(C(=O)N1CCCCC1)CC2
In short: as §1

[6] = compound: c1cc(OCCN2CCCCC2)cc(-c2n[nH]c3ccc(-c4nnc[nH]4)cc23)c1
In short: as §1

entospletinib = compound: c1cn2cc(-c3ccc4cn[nH]c4c3)nc(Nc3ccc(N4CCOCC4)cc3)c2n1 [entospletinib]
In short: as §1

Measured: log2 fold change

RAB3IL1 (UniProt Q8TBN0)
inactive: [1] 0.041 | [2] -0.011 | [3] -0.025 | [4] -0.046 | entinostat -0.019 | vorinostat -0.032 | citarinostat 0.035 | silmitasertib 0.053 | [5] -0.038 | [6] 0.008 | entospletinib 0.005

RELA (UniProt Q04206)
inactive: [1] -0.009 | [2] -0.06 | [3] -0.121 | [4] -0.016 | entinostat 0.019 | vorinostat 0.036 | citarinostat 0.079 | silmitasertib -0.029 | [5] -0.017 | [6] -0.002 | entospletinib -0.062

RBM39 (UniProt Q14498)
UniProt Q14498, sequence (Q14498 whole entry, looked up): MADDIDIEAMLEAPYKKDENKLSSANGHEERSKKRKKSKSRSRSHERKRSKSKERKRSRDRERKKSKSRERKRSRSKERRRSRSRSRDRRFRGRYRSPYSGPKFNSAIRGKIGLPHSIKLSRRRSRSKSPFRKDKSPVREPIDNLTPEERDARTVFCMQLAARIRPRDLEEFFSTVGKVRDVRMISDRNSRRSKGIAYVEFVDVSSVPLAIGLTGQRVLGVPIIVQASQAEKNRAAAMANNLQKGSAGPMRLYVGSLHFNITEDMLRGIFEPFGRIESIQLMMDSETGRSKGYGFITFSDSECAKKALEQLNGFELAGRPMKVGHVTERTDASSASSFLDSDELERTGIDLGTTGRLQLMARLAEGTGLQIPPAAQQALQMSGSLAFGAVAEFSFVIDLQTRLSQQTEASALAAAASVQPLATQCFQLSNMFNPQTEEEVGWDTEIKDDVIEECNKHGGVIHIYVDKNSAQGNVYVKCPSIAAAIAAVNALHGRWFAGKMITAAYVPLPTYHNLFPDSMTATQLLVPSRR
inactive: [1] -0.141 | [2] -0.079 | [3] 0.023 | [4] -0.152 | entinostat 0.02 | vorinostat 0.062 | citarinostat 0.105 | silmitasertib -0.083 | [5] 0.049 | [6] -0.144 | entospletinib -0.125

RPL38 (UniProt P63173)
inactive: [1] -0.005 | [2] 0.022 | [3] 0.09 | [4] 0.024 | entinostat -0.022 | vorinostat 0.002 | citarinostat -0.003 | silmitasertib -0.008 | [5] 0 | [6] -0.094 | entospletinib -0.014

REEP4 (UniProt Q9H6H4)
inactive: [1] 0.002 | [2] -0.032 | [3] -0.012 | [4] 0.084 | entinostat 0.027 | vorinostat 0.088 | citarinostat 0.048 | silmitasertib 0.027 | [5] 0.097 | [6] -0.059 | entospletinib 0.055

SEC31A (UniProt O94979)
UniProt O94979, sequence (O94979 whole entry, looked up): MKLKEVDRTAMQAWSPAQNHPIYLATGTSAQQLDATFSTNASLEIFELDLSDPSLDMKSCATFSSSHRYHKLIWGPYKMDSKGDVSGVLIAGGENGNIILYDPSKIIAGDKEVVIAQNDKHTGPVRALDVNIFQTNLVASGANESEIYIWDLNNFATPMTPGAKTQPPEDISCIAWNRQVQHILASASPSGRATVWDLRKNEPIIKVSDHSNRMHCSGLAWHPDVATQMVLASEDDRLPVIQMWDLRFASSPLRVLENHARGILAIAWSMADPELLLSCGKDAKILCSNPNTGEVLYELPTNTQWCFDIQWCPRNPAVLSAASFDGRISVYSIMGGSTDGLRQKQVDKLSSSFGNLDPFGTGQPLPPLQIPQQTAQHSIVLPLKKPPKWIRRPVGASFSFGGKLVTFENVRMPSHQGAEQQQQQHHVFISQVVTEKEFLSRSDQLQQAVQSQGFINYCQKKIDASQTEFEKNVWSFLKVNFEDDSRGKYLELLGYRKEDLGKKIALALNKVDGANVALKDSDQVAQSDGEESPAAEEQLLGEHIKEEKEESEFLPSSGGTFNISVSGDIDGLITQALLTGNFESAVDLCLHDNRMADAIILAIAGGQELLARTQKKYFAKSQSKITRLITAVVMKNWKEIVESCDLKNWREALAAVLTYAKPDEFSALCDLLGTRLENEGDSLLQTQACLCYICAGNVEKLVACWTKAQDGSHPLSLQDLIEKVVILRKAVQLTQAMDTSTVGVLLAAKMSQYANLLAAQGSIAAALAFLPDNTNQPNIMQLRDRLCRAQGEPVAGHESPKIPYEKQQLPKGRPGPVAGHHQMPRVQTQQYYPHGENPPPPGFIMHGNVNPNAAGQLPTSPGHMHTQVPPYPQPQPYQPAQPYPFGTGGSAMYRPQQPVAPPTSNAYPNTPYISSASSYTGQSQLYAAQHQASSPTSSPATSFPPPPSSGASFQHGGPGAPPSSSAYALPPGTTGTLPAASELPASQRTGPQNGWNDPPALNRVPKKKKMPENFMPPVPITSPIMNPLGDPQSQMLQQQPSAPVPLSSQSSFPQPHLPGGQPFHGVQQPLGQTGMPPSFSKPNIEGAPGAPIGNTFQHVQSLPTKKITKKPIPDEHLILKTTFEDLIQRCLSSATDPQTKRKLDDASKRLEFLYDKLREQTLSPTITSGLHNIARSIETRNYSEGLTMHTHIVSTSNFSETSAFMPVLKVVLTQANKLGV
inactive: [1] -0.078 | [2] -0.024 | [3] -0.022 | [4] -0.099 | entinostat 0.041 | vorinostat 0.003 | citarinostat 0.042 | silmitasertib 0.063 | [5] -0.048 | [6] 0.07 | entospletinib -0.119

RPS12 (UniProt P25398)
inactive: [1] 0.006 | [2] 0.073 | [3] 0.134 | [4] 0.068 | entinostat -0.032 | vorinostat -0.002 | citarinostat 0.009 | silmitasertib -0.042 | [5] 0.076 | [6] -0.113 | entospletinib 0.055

SIDT2 isoform 2 (UniProt Q8NBJ9)
inactive: [1] 0.057 | [2] -0.01 | [3] -0.086 | [4] 0.297 | entinostat -0.064 | vorinostat -0.107 | citarinostat 0.002 | silmitasertib -0.067 | [5] 0.029 | [6] 0.108 | entospletinib -0.003

RBM12 (UniProt Q9NTZ6)
inactive: [1] -0.044 | [2] -0.062 | [3] -0.219 | [4] -0.106 | entinostat 0.133 | vorinostat 0.128 | citarinostat 0.107 | silmitasertib -0.026 | [5] -0.219 | [6] -0.002 | entospletinib -0.055

RRAGC (UniProt Q9HB90)
UniProt Q9HB90, sequence (Q9HB90 whole entry, looked up): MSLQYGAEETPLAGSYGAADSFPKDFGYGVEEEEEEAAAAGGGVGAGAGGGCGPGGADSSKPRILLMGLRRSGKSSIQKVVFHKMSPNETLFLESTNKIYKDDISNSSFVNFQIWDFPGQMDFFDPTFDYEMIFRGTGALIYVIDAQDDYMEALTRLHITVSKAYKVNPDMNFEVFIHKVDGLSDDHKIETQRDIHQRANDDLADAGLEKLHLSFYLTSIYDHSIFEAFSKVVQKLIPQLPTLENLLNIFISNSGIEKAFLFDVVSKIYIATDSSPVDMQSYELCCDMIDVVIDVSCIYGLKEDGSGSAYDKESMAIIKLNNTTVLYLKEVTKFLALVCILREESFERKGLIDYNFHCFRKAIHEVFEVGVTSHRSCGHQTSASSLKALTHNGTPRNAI
active: [3] -0.265
inactive: [1] -0.001 | [2] -0.091 | [4] -0.069 | entinostat -0.004 | vorinostat -0.015 | citarinostat 0.041 | silmitasertib 0.014 | [5] 0.011 | [6] -0.027 | entospletinib 0.021

RPRD1B (UniProt Q9NQG5)
active: [5] -0.346
inactive: [1] -0.058 | [2] -0.03 | [3] -0.087 | [4] -0.081 | entinostat 0.051 | vorinostat 0.049 | citarinostat 0.029 | silmitasertib 0.031 | [6] -0.049 | entospletinib 0.037

RPS14 (UniProt P62263)
inactive: [1] 0.056 | [2] 0.142 | [3] 0.149 | [4] 0.08 | entinostat -0.033 | vorinostat -0.106 | citarinostat -0.089 | silmitasertib -0.041 | [5] 0.209 | [6] -0.069 | entospletinib 0.025

SKP1 (UniProt P63208)
UniProt P63208, sequence (P63208 whole entry, looked up): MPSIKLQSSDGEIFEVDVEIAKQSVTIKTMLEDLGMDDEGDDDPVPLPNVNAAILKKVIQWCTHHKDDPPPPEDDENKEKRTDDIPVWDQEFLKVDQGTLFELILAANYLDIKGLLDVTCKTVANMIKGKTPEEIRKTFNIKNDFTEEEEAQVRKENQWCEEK
inactive: [1] 0.015 | [2] 0.011 | [3] 0.034 | [4] 0.047 | entinostat 0.037 | vorinostat 0.16 | citarinostat -0.003 | silmitasertib 0 | [5] 0.008 | [6] 0.01 | entospletinib 0.008

RSRC2 (UniProt Q7L4I2)
inactive: [1] -0.05 | [2] 0.111 | [3] -0.001 | [4] -0.019 | entinostat -0.01 | vorinostat -0.029 | citarinostat 0.038 | silmitasertib -0.13 | [5] 0.023 | [6] -0.034 | entospletinib 0.019

SERPINA7 (UniProt P05543)
inactive: [1] -0.062 | [2] 0.132 | [3] 0.234 | [4] -0.075 | entinostat -0.084 | vorinostat -0.164 | citarinostat -0.011 | silmitasertib 0.091 | [5] 0.089 | [6] 0.367 | entospletinib 0.273

SCAMP2 (UniProt O15127)
UniProt O15127, sequence (O15127 whole entry, looked up): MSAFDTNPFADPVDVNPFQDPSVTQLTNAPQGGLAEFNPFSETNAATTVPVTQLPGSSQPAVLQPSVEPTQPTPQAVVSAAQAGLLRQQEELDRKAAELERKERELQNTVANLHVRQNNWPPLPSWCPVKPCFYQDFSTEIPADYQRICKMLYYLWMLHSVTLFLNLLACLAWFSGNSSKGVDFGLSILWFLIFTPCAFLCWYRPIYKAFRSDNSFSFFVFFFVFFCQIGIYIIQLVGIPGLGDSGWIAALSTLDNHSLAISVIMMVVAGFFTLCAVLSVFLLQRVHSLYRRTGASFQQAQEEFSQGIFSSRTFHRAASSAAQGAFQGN
inactive: [1] -0.007 | [2] 0.168 | [3] 0.001 | [4] 0.029 | entinostat -0.001 | vorinostat -0.027 | citarinostat 0.189 | silmitasertib -0.002 | [5] 0.109 | [6] -0.065 | entospletinib -0.078

SEC24A (UniProt O95486)
UniProt O95486, sequence (O95486 whole entry, looked up): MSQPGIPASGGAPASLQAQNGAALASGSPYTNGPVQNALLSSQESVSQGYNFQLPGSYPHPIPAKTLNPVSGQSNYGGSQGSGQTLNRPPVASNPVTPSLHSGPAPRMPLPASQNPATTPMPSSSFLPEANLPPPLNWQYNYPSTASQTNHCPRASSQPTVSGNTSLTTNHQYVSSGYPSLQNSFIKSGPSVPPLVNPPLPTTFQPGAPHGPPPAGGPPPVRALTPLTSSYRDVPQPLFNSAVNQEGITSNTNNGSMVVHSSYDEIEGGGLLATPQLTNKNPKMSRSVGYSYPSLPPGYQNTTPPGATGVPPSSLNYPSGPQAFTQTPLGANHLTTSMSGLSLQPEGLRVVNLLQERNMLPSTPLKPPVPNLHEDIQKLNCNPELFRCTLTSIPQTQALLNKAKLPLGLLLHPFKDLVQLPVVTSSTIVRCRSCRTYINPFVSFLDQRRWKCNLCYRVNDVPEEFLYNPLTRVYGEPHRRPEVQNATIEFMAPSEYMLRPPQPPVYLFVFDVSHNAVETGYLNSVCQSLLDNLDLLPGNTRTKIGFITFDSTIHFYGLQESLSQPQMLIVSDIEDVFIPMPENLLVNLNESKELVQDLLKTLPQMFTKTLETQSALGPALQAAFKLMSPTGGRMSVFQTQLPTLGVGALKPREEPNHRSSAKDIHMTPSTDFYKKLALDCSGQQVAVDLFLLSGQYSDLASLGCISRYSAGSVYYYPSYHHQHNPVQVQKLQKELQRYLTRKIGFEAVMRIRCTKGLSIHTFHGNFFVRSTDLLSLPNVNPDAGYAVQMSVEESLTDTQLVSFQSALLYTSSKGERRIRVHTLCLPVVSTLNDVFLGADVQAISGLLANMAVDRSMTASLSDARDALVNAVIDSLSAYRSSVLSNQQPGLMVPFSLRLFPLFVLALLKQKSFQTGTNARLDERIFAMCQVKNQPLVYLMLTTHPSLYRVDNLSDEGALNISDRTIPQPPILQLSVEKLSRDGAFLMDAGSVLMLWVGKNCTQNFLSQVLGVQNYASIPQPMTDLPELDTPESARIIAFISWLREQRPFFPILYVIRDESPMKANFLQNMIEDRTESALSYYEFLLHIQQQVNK
inactive: [1] -0.015 | [2] 0 | [3] -0.108 | [4] -0.016 | entinostat 0.016 | vorinostat 0.078 | citarinostat 0 | silmitasertib 0.02 | [5] -0.092 | [6] -0.013 | entospletinib 0.024

RAB9A (UniProt P51151)
inactive: [1] 0.014 | [2] -0.026 | [4] -0.022 | entinostat 0 | vorinostat 0.035 | citarinostat 0.039 | silmitasertib -0.028 | [5] -0.032 | [6] -0.018 | entospletinib -0.015
active: [3] -0.229

SETMAR (UniProt Q53H47)
active: citarinostat -0.629
inactive: [1] 0.11 | [2] -0.024 | [3] 0.05 | [4] -0.078 | entinostat -0.032 | vorinostat 0.004 | silmitasertib -0.064 | [5] -0.105 | [6] -0.255 | entospletinib 0.075

RPS16 (UniProt P62249)
inactive: [1] 0.086 | [2] 0.08 | [3] 0.182 | [4] 0.043 | entinostat -0.043 | vorinostat 0.017 | citarinostat -0.044 | silmitasertib -0.097 | [5] 0.093 | [6] -0.119 | entospletinib 0.074

SACM1L (UniProt Q9NTJ5)
UniProt Q9NTJ5, sequence (Q9NTJ5 whole entry, looked up): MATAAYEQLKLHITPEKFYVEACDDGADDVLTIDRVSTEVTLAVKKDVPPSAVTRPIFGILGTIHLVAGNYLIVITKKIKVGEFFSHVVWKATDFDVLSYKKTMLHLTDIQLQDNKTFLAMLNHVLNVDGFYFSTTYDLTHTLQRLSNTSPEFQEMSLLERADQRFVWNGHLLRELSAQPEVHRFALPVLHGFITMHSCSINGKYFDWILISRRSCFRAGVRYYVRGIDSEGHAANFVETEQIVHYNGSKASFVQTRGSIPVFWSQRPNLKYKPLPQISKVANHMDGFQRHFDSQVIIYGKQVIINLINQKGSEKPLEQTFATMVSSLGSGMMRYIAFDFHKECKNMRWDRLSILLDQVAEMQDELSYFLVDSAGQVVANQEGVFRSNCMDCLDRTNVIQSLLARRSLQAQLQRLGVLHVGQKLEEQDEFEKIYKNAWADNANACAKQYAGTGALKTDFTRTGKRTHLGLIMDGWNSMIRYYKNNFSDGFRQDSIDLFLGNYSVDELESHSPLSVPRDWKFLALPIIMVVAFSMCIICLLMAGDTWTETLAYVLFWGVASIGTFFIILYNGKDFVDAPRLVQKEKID
inactive: [1] -0.045 | [2] 0 | [3] -0.102 | [4] -0.083 | entinostat 0.016 | vorinostat 0.006 | citarinostat 0.044 | silmitasertib 0.034 | [5] -0.068 | [6] -0.017 | entospletinib 0.004

SDCBP (UniProt O00560)
UniProt O00560, sequence (O00560 whole entry, looked up): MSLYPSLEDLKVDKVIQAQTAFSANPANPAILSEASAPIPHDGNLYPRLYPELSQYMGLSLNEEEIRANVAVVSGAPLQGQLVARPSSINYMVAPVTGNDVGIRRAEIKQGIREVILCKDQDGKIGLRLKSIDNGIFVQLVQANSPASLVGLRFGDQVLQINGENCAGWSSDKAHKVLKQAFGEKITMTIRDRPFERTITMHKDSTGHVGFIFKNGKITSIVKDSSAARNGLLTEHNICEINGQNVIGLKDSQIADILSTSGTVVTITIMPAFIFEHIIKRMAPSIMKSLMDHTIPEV
inactive: [1] -0.027 | [2] -0.017 | [3] -0.207 | [4] -0.189 | entinostat 0.007 | vorinostat 0.063 | citarinostat -0.014 | silmitasertib 0.073 | [5] 0.028 | [6] -0.08 | entospletinib 0.115

RBM4 (UniProt Q9BWF3)
UniProt Q9BWF3, sequence (Q9BWF3 whole entry, looked up): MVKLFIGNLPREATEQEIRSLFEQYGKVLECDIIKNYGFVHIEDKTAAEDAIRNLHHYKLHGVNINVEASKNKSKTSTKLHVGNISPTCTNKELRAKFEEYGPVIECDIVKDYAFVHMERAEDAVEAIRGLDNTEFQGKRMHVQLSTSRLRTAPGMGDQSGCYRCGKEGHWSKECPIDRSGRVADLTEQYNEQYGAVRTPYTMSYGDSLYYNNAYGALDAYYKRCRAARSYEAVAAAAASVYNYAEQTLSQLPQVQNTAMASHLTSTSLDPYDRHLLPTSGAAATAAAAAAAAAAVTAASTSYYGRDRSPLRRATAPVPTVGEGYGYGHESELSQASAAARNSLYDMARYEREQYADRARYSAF
inactive: [1] 0.015 | [2] -0.031 | [3] -0.017 | [4] -0.033 | entinostat 0.023 | vorinostat 0.06 | citarinostat -0.015 | silmitasertib 0.095 | [5] -0.002 | [6] -0.092 | entospletinib 0.077

SIRT2 (UniProt Q8IXJ6)
inactive: [1] -0.048 | [2] 0.023 | [3] -0.07 | [4] -0.066 | entinostat -0.02 | vorinostat -0.039 | citarinostat -0.022 | silmitasertib -0.035 | [5] -0.035 | [6] 0.033 | entospletinib -0.047

RANBP2 (UniProt P49792)
inactive: [1] 0.063 | [2] -0.05 | [3] 0.01 | [4] 0.005 | entinostat 0.009 | vorinostat -0.034 | citarinostat -0.037 | silmitasertib 0.001 | [5] -0.049 | [6] 0.019 | entospletinib -0.009

RNASEH2A (UniProt O75792)
inactive: [1] -0.017 | [2] -0.06 | [3] -0.181 | [4] -0.109 | entinostat 0.037 | vorinostat -0.145 | citarinostat 0.015 | silmitasertib 0.014 | [5] -0.208 | [6] -0.015 | entospletinib 0.011

RPS15 (UniProt P62841)
inactive: [1] 0.005 | [2] -0.13 | [3] 0.135 | [4] 0 | entinostat -0.068 | vorinostat 0 | citarinostat -0.034 | silmitasertib 0.02 | [5] 0.036 | [6] -0.144 | entospletinib 0.186
